Results published in PubChem BioAssay AID686978 (National Center for Advancing Translational Sciences (NCATS), 2013).
Among all 420,000 compounds or so, about 64,000 (15%) were called active. Roughly 27% stayed inconclusive and do not appear here. A selection follows. Values without a mark were called inactive. Calls come from the whole dose curve; as a rule, active = well fitted inhibition curve with a large enough effect; inconclusive = small, poorly fitted or top-dose-only effect; inactive = flat fitted curve, though single readings scatter.

Test: qHTS for Inhibitors of human tyrosyl-DNA phosphodiesterase 1 (TDP1): qHTS in cells in absence of CPT; note: nearly all actives have a fitted effect of over 55% in size
Conditions: DT40 Tdp1-/- hTDP1 cells, no CPT, ATP luminescence, 48 h; activity change, negative = growth inhibition: at 46.2 µM (top of the series)
Text: Human tyrosyl-DNA phosphodiesterase 1 (TDP1) is a novel repair gene, and we propose to use it as a new target for anticancer drug development. TDP1 is not an essential protein, but under treatment with topoisomerase I poison (camptothecin: CPT), TDP1 works as a critical factor for cell survival. To directly identify novel TDP1 inhibitors active in a cellular environment, we have knocked-out the Tdp1 gene in chicken DT40 cells (Tdp1-/-) and generated a complemented counterpart cells that contains a stable transfection of the human TDP1 gene (Tdp1-/-;hTDP1 cells). For the primary screen, Tdp1-/-;hTDP1 cells will be exposed to small molecules in the presence or absence of CPT, and their growth kinetics will be evaluated after 48 hours by measuring ATP activity. […] The hit compounds will then be evaluated in the presence or absence of CPT using Tdp1-/- cells. […] In tertiary assays, biochemical gel-based assays will be used to assess whether the hit compounds specifically target TDP1.
To this end, we have screened this cell line against the MLSMR in two primary screens. In one screen we add CPT and in the other we screen in the absence of CPT; this AID represents the screen where CPT was absent.
NIH Chemical Genomics Center [NCGC]
NIH Molecular Libraries Probe Centers Network [MLPCN]
Assay Submitter (PI): Yves Pommier, NCI
DT40-hTDP1 cells without 20 nM Camptothecin (add 20 microL of DMSO in 1 L of cell culture medium) were dispensed at 400 cells/5microL/well in tissue culture treated 1536-well white wall/solid bottom assay plates (Greiner Bio-One North America, NC, U.S.A.) using a Multidrop Combi 8 channel dispenser (Thermo Fisher, Waltham, MA, USA). 23 nL compounds and controls were transferred using the pin tool (Kalypsys, San Diego, CA, USA) to the assay plates. The assay plates were then incubated at 37 masculineC for a minimum 48 hr. Three microL of Cell Titer Glo solution was added to the plates and incubated at RT in dark for 30 min. Luminescence was read using ViewLux (Perkin Elmer) with 1 sec exposure slow speed, high gain and 2x binning.
% is set by controls: 0 for no effect and ±100 for the full control effect; potency is the fitted concentration of half-maximal effect.

Structure (SMILES)	activity change, negative = growth inhibition [%]	Potency
CC1CC(C)(C)NC(=S)N1CCC(=O)N1CCN(Cc2ccccc2)CC1 (configuration not stated)	-5.4	–
COc1cc(OC)cc(C(=O)Nc2ncc3c(n2)CC(C)(C)CC3=O)c1	-8.15	–
CCOc1ccc(OCC)c(NS(=O)(=O)c2ccc3[nH]c(=O)ccc3c2)c1	1.43	–
COc1ccc(-c2ccc(CN3C(C(C)C)C(=O)N(Cc4cn(CC5CCCCC5)nn4)CCS3(=O)=O)cc2)cn1 (configuration not stated)	–	23.1 µM (active)
O=C(CN1CCCC1)Nc1sc2c(c1C(=O)Nc1ccccc1)CCCC2	-23.3	–
O=C(Nc1cccc(Cl)c1)c1cncn1-c1ccc(F)cc1	-3.19	–
CCC(Sc1nc2n[nH]c(C)c2c(=N)n1-c1ccccc1Cl)C(=O)N(CC)CC (configuration not stated)	–	16.4 µM (active)
CC(C)C(c1nnnn1CCc1ccccc1)N1CCN(C(=O)c2ccco2)CC1 (configuration not stated)	-16	–
N/C(=N\OC(=O)CCc1ccccc1)c1cccnc1	1.89	–
Cc1cccc(-c2cnc(C(O)c3cc(C)cc(C)c3)[nH]2)c1 (configuration not stated)	-21.6	–
Cc1ccc(OCc2nnc(NC(=O)OCC(C)C)s2)cc1	-6.38	–
Cc1nc2ccn(Cc3cccs3)c(=O)c2cc1C(=O)NCc1ccc(Cl)cc1	–	16.4 µM (active)
CN(CC(=O)NCc1ccc2c(c1)OCO2)CC(=O)Nc1ccc(F)c(F)c1F	1.96	–
CC(OC(=O)CCC(=O)c1ccccc1)C(=O)Nc1ccc(F)cc1 (configuration not stated)	-20.1	–
O=c1c2ccccc2c(-c2ccccc2)nn1Cc1ccccc1	-21.5	–
CSCCC(NC(=O)COc1ccccc1)C(=O)OCCOc1ccc(F)cc1 (configuration not stated)	-30	–
C[C@H](CO)N1C[C@H](C)[C@@H](CN(C)S(=O)(=O)c2ccc(F)cc2)Oc2ccc(NC(=O)CCC(F)(F)F)cc2C1=O	-26.2	–
O=C(c1ccco1)N1CCN(c2cccc(Cl)c2)CC1	-21.5	–
COc1ccc(C)cc1S(=O)(=O)Nc1cccc(Cl)c1Cl	-19.3	–
COc1cc(OC)c(C2C=C(C(=O)O)Nc3ncnn32)cc1OC (configuration not stated)	31.7	–
CCC1=Nc2cc(C(=O)NCCCOC(C)C)ccc2Sc2ccc(C)cc21	–	0.517 µM (active)
Cc1cc(NC(=O)Nc2ccc(Cl)cc2)n(-c2ccccc2)n1	-14.9	–
Cc1cc([N+](=O)[O-])ccc1NS(=O)(=O)c1ccccc1	–	23.1 µM (active)
Cc1ccc(NC(=O)c2cc3ccccc3o2)cc1	-19.7	–
O=C(O)C1CCN(C(=O)c2cc(F)cc3c2OCOC3)CC1	-1.32	–
Cc1ccc(Nc2nc(CSc3nnnn3-c3ccccc3)cc(=O)[nH]2)cc1	–	18.4 µM (active)

Structure (SMILES)	activity change, negative = growth inhibition [%]	Potency
CCN(CC)CCN1C(=O)C(=O)/C(=C(/O)c2ccc(OC)c(OC)c2)C1c1ccccn1 (configuration not stated)	-8.13	–
CCOC(=O)C1CCCN(S(=O)(=O)c2ccc(-n3cnnn3)c(C)c2)C1 (configuration not stated)	-23.5	–
Cc1ccc2nc(NC(=O)CSc3nc(=O)n(CCCN(C)C)c4c3CCC4)sc2c1	–	13 µM (active)
O=C(NC(Cc1ccc(O)cc1)C(=O)O)/C(=C/c1ccccc1)NC(=O)c1ccccc1 (configuration not stated)	3.55	–
CC(C)CCN1CCC(C)(NC(=O)c2ccccc2)C1=O (configuration not stated)	-16.2	–
COC1=CC(=O)OC(c2ccc(OC)cc2)C1 (configuration not stated)	2.03	–
CCOc1ccc2ccccc2c1/C=N/NC(=O)c1c(C)cc(C)[nH]c1=O	-10.3	–
CSCC(NS(=O)(=O)c1ccc(C)cc1)C(=O)O (configuration not stated)	-1.29	–
OC(COc1cccc(OCC(O)CN2CCCC2)c1)CN1CCCC1 (configuration not stated)	2.76	–
CC(=O)c1c(C)[nH]c(C(=O)NCCCN2CCCC2)c1C	5.85	–
CCc1ccc(C(=O)OCC(=O)NCC(F)(F)F)cc1	0.093	–
Cn1cccc1C(=O)Nc1nccs1	18.4	–
CCCN(CC(=O)Nc1ccc(C(N)=O)cc1)CC(=O)Nc1ccccc1C	-26.5	–
CCCOC(=O)c1ccc(N2C(=O)c3ccccc3C2=O)cc1	7.66	–
O=C(CSc1nnc(Cn2cnc3ccccc32)o1)c1ccccc1	–	10.3 µM (active)
CC(C)c1c(C(=O)N/N=C/c2ccc(-c3ccccc3)cc2)nnn1-c1nonc1N	1.96	–
Cc1ccc(-c2n[nH]c(=S)n2/N=C/c2cc3c(cc2[N+](=O)[O-])OCO3)cc1	-9.24	–
COc1cccc(N2C(=O)CN(Cc3ccccc3)C2=S)c1	17.9	–
CN(C)C(=O)Cn1c(=O)n(S(=O)(=O)c2ccccc2)c2ccccc21	1.81	–
O=C(Cn1nnc2ccccc2c1=O)NCc1ccc(Cl)cc1	-26.9	–
COc1ccc(OC)c(CNC(=O)Cn2nc(C)c3c(C)n(-c4ccc(C)cc4)nc3c2=O)c1	–	16.4 µM (active)
O=C(CN1C(=O)COc2ccccc21)Nc1ccc(F)cc1	-26.2	–
CCCCn1c(N)c(N(CCC(C)C)C(=O)c2ccc(COc3ccccc3)o2)c(=O)[nH]c1=O	-8.96	–
CS(=O)(=O)Nc1ccccc1N=C(c1ccccc1)c1ccccc1	-23.1	–
Cc1ccc(NC(=O)N2CCSc3ccccc32)cc1	-29.7	–
O/N=C(\C[n+]1ccccc1)c1ccc(Br)cc1	9.42	–
